Results on 38 molecules are retold here after PubChem BioAssay (NCI).

About 83,000 compounds went through this panel and 20% of them were active in at least one assay; those are over-represented in the sample as a whole.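 Each cell line was grown in a 96-well plate and treated with one concentration of compound for 48 hours. Values below 10 were considered active.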 A number with no mark means an inactive call. Activity calls are given as the source filed them.

This experiment deals with SF-268 CNS. The experiment in a line: NCI-60 one-dose screen, 48 h (100 = growth as untreated, 0 = no growth, -100 = all killed). The following applies: 10 µM unless noted.
As for `COc1cc(C2CC(=O)Nc3c2cnn3C)cc(OC)c1OC` (stereo not drawn), the growth is 112%.
On to `C=C(c1ccc(C(=O)NCCCn2ccnc2)cc1)c1cc2c(cc1C)C(C)(C)CCC2(C)C`, for which the growth is 38.5%.
Regarding `Nc1c(Br)cc2c(c1Br)Cc1cc(Cl)ccc1-2`, the growth is 107%.
Turning to `CCCCCCCCCCCCNC(=O)N[C@H](C(=O)N[C@H]1/C=C/CCNC(=O)/C=C/[C@H](C)NC1=O)C(C)C`, the growth was -44.9% (active).
To `C=C(C)[C@@H]1CC[C@]2(C(=O)NS(=O)(=O)c3ccccc3)CC[C@]3(C)[C@H](CC[C@@H]4[C@@]5(C)CC[C@H](OC(=O)NS(=O)(=O)c6ccccc6)C(C)(C)[C@@H]5CC[C@]43C)[C@@H]12` belongs 41.4%; to `FC(F)(F)c1cc(-c2nnc3n2N=C(Cl)CS3)cc(C(F)(F)F)c1`, 115%; to `Cc1cc(-c2ccccc2)on1`, 103%.
As for `CNC(=O)c1c(NC(=O)c2cccc(C(F)(F)F)c2)sc2c1CCC(=O)C2`, the growth was 21.7%.
For the molecule `COc1ccccc1/C=C/C(=O)CCC(=O)O`, the growth was 111%.
Take `NNc1ccc(S(N)(=O)=O)cc1`: the growth is 108%.
In the case of `CCc1c(C)c2ccc(O)c(-c3cc(-c4ccccc4)c(C#N)c(=O)[nH]3)c2oc1=O`, the growth was 108%.
For the molecule `O=C1OCC2=C1C(c1ccccc1)c1cc3c(cc1N2CCO)OCO3` (stereo not drawn), the growth was 49%.
To `CCCCCCCCCCCCNC(=O)N[C@H](C(=O)N[C@H]1/C=C/OCCNC(=O)/C=C/[C@H](C(C)C)NC1=O)C(C)C` belongs 46.2%; to `COc1ccc(-n2nc(C(=O)Nc3ccc(F)cc3)nc2-c2cc(OC)c(OC)c(OC)c2)cc1`, 102%; to `COc1ccc2c(c1)OC1=C(C(=O)OC1)C2c1cc(OC)c2c(c1)OCCO2` (stereo not drawn), 29.5%.
As to `O=S1(=O)NCCN1CCNc1nccc(-c2c(-c3cccc(O)c3)nc3sccn23)n1`, the growth is 116%.
For the molecule `O=C(CC(=O)C(F)(F)C(F)(F)C(F)(F)F)c1cc2ccccc2o1`, the growth is 111%.
Take `Clc1cc2nc(-c3ccccc3)c(-c3ccccc3)nc2cc1Cl`: the growth was 105%.
With `CC(C)(C)c1ccc(C(=O)Nc2sc3cc(O)ccc3c2C(N)=O)cc1`, the growth is 92.4%.
To `CC1=CCC2C1CC=C(C)C(CC[C@H]1[C@@](C)(O)CCC3OC(C)(C)[C@H](OC(=O)c4ccccc4)CC[C@@]31C)C2(C)C` (stereo partly drawn) belongs 93.6%; to `CC(=O)C1CCC2C3CC(C)=C4CC(O)CCC4(C)C3CCC12C` (stereo not drawn), 102%; to `CCCCCCCCCCCCCC`, 120%.
As for `CCN(CCC#N)c1ccccc1`, the growth is 115%.
To `O=S1(=O)NCCCN1CCNc1nccc(-c2c(-c3cccc(O)c3)nc3sccn23)n1` belongs 81.3%; to `COc1ccc(-c2conc2-n2nc(-c3ccccc3)nc2-c2ccccc2)cc1`, 122%; to `COc1ccccc1CNCCCN1C(=O)c2ccc3c4c(ccc(c24)C1=O)C(=O)N(CCCCNCCCN)C3=O`, 2.12% (active).
In the case of `Cc1ccc(C(=O)CC(=O)C(F)(F)C(F)(F)C(F)(F)F)s1` it was 101%; in that of `O=C1CCCN1C(O)CCN(Cc1ccccc1)Cc1ccc(Cl)cc1` (stereo not drawn), 105%; in that of `Nc1c(N)c2ccccc2c2ccccc12`, 115%.
To `CCOC(=O)C1=C(C)NC(=S)NC1c1ccccc1` (stereo not drawn) belongs 91.7%; to `CCOC(=O)C1=C(C(=O)OCC)N(c2cc(OC)c(OC)c(OC)c2)C(N)=C(C#N)C1c1cc(=O)[nH]c2ccccc12` (stereo not drawn), 91.1%; to `CC(=O)Nc1ccc(/C=N/N2CCCCCC2)cc1`, 99.4%.
Consider `CCOC(=O)c1cnc(SCC)nc1SC#N`, for which the growth is 103%.
In the case of `COc1cc(OC)c(C(=O)/C=C/c2cccc(OC(C)=O)c2)cc1CC=C(C)C` it was 70.4%; in that of `COc1cc2ccc(C(C)=O)cc2cc1OC`, 101%; in that of `CN1CCCN(CCNc2nccc(-c3c(-c4cccc(O)c4)nc4sccn34)n2)S1(=O)=O`, 71.5%.
To `CCN(CC)c1ccc(/C=C2/NC(=O)NC2=O)cc1` belongs 57%; to `CCOC(=O)c1ccc2c(c1)[n+](=O)c(C(=O)c1ccc3ccccc3c1)c(C(F)(F)F)n2[O-]`, -88.8% (active).
